The record followed here is PubChem BioAssay AID727 (The Scripps Research Institute Molecular Screening Center, 2007).

Out of some 97,000 compounds screened, about 810 (0.84%) were called active. For the sample, actives were picked, then their nearest neighbours and some compounds at random. Unmarked numbers belong to inactive results. No stated cut-off is given here; in the data, active means inhibition above about 19%; inactive means the rest.

In general, inhibition refers to the drop in the measured response relative to a control, in per cent.

Sequence of Focal adhesion kinase 1 (Homo sapiens) (Q05397 whole entry, looked up): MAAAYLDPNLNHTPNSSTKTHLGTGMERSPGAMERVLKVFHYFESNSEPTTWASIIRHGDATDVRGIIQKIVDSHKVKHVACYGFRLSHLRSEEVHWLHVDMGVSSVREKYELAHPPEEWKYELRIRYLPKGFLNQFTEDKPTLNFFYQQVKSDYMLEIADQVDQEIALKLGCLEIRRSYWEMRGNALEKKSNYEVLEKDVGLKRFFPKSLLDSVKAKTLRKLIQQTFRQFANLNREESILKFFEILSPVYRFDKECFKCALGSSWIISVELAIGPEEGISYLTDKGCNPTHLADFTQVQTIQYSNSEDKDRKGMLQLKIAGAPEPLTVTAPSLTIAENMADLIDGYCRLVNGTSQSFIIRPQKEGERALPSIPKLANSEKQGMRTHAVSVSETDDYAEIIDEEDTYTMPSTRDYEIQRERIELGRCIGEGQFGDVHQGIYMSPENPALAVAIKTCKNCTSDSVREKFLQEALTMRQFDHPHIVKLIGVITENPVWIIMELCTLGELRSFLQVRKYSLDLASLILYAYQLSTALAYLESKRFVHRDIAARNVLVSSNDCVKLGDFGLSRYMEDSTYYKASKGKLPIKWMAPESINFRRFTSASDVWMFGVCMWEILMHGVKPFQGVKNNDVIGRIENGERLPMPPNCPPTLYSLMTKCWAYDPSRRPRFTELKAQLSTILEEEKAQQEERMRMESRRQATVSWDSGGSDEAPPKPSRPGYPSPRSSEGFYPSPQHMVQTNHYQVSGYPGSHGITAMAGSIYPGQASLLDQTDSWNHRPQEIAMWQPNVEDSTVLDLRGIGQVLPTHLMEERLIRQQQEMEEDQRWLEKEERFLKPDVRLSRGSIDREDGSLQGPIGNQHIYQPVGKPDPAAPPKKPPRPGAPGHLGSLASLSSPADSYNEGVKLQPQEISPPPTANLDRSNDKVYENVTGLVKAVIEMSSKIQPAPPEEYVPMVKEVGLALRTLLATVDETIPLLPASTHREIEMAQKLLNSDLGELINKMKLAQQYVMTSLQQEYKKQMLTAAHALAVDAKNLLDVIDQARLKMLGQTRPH

This assay addresses Focal adhesion kinase 1 (Homo sapiens) (UniProt Q05397). As to the kind of experiment: human PTK2 enzyme activity blockers – biochemical, primary screen (AID 727).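 Further: 0% = DMSO and 100% = reference compound high control.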 The following applies: biochemical FAK kinase activity assay; stronger effect = higher value;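 tested at 7 µM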.
Consider `Cc1c(NC(=O)CCCOc2ccccc2)cccc1[N+](=O)[O-]`, for which the inhibition was 5.03%.

As to `CNC(=O)CSc1nnnn1-c1ccc(C)cc1C`, the inhibition is 2.36%.

Turning to `Cc1ccc(-n2nc3ccc(NC(=O)/C=C/c4ccco4)cc3n2)cc1C`, the inhibition is 19.2% (active).

Regarding `Cc1ccc(C(=O)OC2=CC(=O)CC(C)(C)C2)cc1`, the inhibition was 1.07%.

In the case of `COc1ccc(C2C=C(c3ccc(Br)cc3)Nc3nc(NS(C)(=O)=O)nn32)cc1` (stereo unspecified), the inhibition was -9.88%.

`CN(CCO)Cc1csc2ccc(Br)cc12`: the inhibition is -0.2%.

`COc1ccc(C2CC(=O)Nc3sc(=N)c4c(N)c(C#N)c(N)nc4c32)cc1OC` (stereo unspecified): the inhibition is -1.85%.

With `Cc1ccc(NC(=S)NC(=O)c2ccc(-c3ccccc3)cc2)c(C)c1`, the inhibition is 1.93%.

Take `O=C(CSc1nnnn1-c1ccccc1)NCc1ccco1`: the inhibition is 5.37%.

`CCn1c(SCc2ccc(C)cc2)nnc1-c1nn(-c2ccccc2)ccc1=O`: the inhibition was 3.11%.

For `Cc1cccc(NC(=O)C(C)N2C(=O)C3C4CC(C(Br)C4Br)C3C2=O)c1` (stereo unspecified), the inhibition is 3.39%.

With `Cc1[nH]c2ccccc2c1C(=O)COC(=O)C(C)C`, the inhibition was -1.84%.

Regarding `Cc1ccc(SCC(=O)NC(=O)NCc2ccco2)c(C)c1`, the inhibition was 6.63%.

For `COc1ccc(N/N=C2/CCCCC2=O)cc1`, the inhibition was -0.48%.

Turning to `COc1ccc(NC(=O)ON=C2c3ccccc3-c3ccccc32)cc1`, the inhibition was 35% (active).

Regarding `Cc1ccc(CNC(=O)COc2ccc(S(=O)(=O)NC(C)C)cc2)cc1`, the inhibition was -1.67%.

For the molecule `CCN(c1ccccc1)S(=O)(=O)c1ccc(C(=O)Nc2nccs2)cc1`, the inhibition is 1.43%.

For `CCc1nnc(NC(=O)c2cccs2)s1`, the inhibition was -4.62%.

As to `Cc1cccc(NC(=O)c2cc(N3C(=O)CCC3=O)ccc2Cl)n1`, the inhibition is -0.12%.

Consider `CCOc1ccc(C(O)Cn2c(=N)n(CCN3CCCCC3)c3ccccc32)cc1` (stereo unspecified), for which the inhibition was 0.54%.

As for `C/C=C/C(=O)OCC(=O)Nc1ccc(F)cc1Cl`, the inhibition was -4.03%.

`C=CCn1c(SCc2c(C(=O)OC)sc(N)c2C(=O)OC)nnc1-c1ccc(Cl)cc1`: the inhibition was 1.31%.

For `COc1cccc(/C=N/NC(=O)C(=O)N2CCCC2)c1`, the inhibition was -2.37%.

Take `Cc1nc2ccccc2c(-c2ccccc2)c1C(=O)c1ccccc1`: the inhibition was 0.7%.

For `Nc1c(-c2ccc(F)cc2)cnc2ncnn12`, the inhibition was 19.1% (active).

Consider `COC(=O)c1ccc(NC(=O)C23CC4CC(C2)CC(n2cnc(Cl)n2)(C4)C3)cc1`, for which the inhibition was 2.71%.

`COc1ccc(C)cc1N(C)C(=O)c1coc(=O)c2ccccc12`: the inhibition is 1.58%.

For `Cc1cccn2c(=O)c3cc(C(=O)N4COCC4(C)C)n(C)c3nc12`, the inhibition was 25.2% (active).

Regarding `O=C(c1ccccn1)c1ncc(C(F)(F)F)cc1Cl`, the inhibition was -4.84%.

Take `O=C(CSc1nc2[nH]ncc2c(=O)n1-c1ccccc1)N1CCCc2ccccc21`: the inhibition was 0.8%.

As for `Oc1ccc(-c2onc3ccc(Cl)cc23)cc1`, the inhibition is 5.87%.

For the molecule `COC(=O)c1c(NC(=O)CSc2nncs2)sc2c1CCCCC2`, the inhibition was 19.5% (active).

As for `COc1ccc(C2Nc3ccccc3C(=O)N2Cc2ccccc2)cc1Cn1nnc2ccccc21` (stereo unspecified), the inhibition was 1.35%.

As to `Cn1c2ccccc2n2c(=O)c(=O)n(CC(=O)c3ccc(F)cc3)nc12`, the inhibition is -3.16%.

Turning to `Cc1ccc2c(c1)N(CC(=O)N(Cc1ccccn1)Cc1ccco1)C(=O)C(C(C)C)O2` (stereo unspecified), the inhibition is 0.38%.

With `CCN1C(=O)/C(=C\N2CCOCC2)SC1=S`, the inhibition is -1.1%.

Take `CCCNC(=O)Nc1ccccc1C(=O)Nc1ccc(OC)cc1`: the inhibition was 4.85%.

As for `O=C(Nc1ccc(F)c(Cl)c1)C1CCN(S(=O)(=O)c2cccnc2)CC1`, the inhibition is 5.16%.

`CC(=NCc1ccco1)c1c(C(F)(F)F)[nH]n(-c2nc3ccccc3s2)c1=O`: the inhibition is 5.23%.

Consider `Clc1ccccc1-c1cc(COc2ccc3ccccc3c2)no1`, for which the inhibition was 5.83%.

As for `N#CC1=C(N)N(c2ccccc2)C2=C(C(=O)CCC2)C1c1ccccc1` (stereo unspecified), the inhibition was 0.57%.

Consider `Cn1c(SCC(=O)C(C)(C)C)nnc1-c1ccccn1`, for which the inhibition was -1.08%.

Take `CCN(CC)S(=O)(=O)c1ccc(N(C)Cc2ccc(C(F)(F)F)cc2)nc1`: the inhibition was -0.16%.

For `COc1nc(-c2ccc(Cl)cc2)ccc1-c1noc(-c2cccs2)n1`, the inhibition was -0.49%.

As for `Nc1ccccc1SCc1cc([N+](=O)[O-])cc2c1OCOC2`, the inhibition is 0.81%.

For the molecule `Cc1ccc(-c2nn(C(C)(C)C)c3ncnc(N)c23)cc1`, the inhibition is 38.8% (active).

Regarding `CCCCOc1ccc(N(CC(=O)NCC2CCCO2)C(=O)CCC(=O)Nc2cc(C)ccn2)cc1` (stereo unspecified), the inhibition was -1.73%.

`Cc1nonc1NC(=O)c1ccccc1Br`: the inhibition was -1.88%.

Take `CCN(CC)Cc1cc(C(C)=O)ccc1O`: the inhibition was -1.48%.

In the case of `Cc1cc(NC(=O)Nc2ccccc2)n(-c2ccccc2)n1`, the inhibition was -1.43%.

For `N=c1c2c3c(sc2nc2n1CCCCC2)CCCC3`, the inhibition is 0.27%.

Consider `CCOC(=O)c1cc(C#N)c(N2CCCCC2)nc1-c1ccccc1`, for which the inhibition is 4.29%.

For `COc1cc(C2CC(=O)c3cnc(NC(C)=O)nc3C2)cc(OC)c1OC` (stereo unspecified), the inhibition is 0.08%.

In the case of `c1ccc(CSc2nnc(-c3ccco3)n2Cc2ccccc2)cc1`, the inhibition is -5.27%.

Take `O=C1C2N=NN(CC(=O)N3N=C(c4cccc5ccccc45)CC3c3ccccc3)C2C(=O)N1c1ccccc1` (stereo unspecified): the inhibition is 1.07%.

For `Cc1no[n+]([O-])c1COc1ccccc1/C=C1\NC(=S)NC1=O`, the inhibition is 1.38%.

Regarding `O=[N+]([O-])c1ccc(C=Nc2ccc(Cl)cc2Cl)s1`, the inhibition is 20.7% (active).

Turning to `O=[N+]([O-])c1ccccc1NCc1ccc(Cl)cc1`, the inhibition was 1.41%.

Take `Cc1nn(CC(=O)Nc2ccc3c(c2)nc(CN2CCCCC2)n3C)c(=O)c2ccccc12`: the inhibition was 3.98%.

In the case of `O=C(O)CCC(=O)NCc1ccc(C(=O)O)cc1`, the inhibition is -0.4%.

Turning to `Cc1nc(N2CCOCC2)nc2c1CCCC2`, the inhibition is -0.58%.

For `CN(CCc1ccccn1)S(=O)(=O)c1ccc2c3c(cccc13)C(=O)N2`, the inhibition was -2.74%.

Take `Fc1ccc(-c2ccc(-c3nn4c(-c5ccco5)nnc4s3)o2)cc1`: the inhibition was 19.2% (active).

For the molecule `CCN1CCN(C(=O)C2(NC(=O)Nc3cccc(F)c3)CCCCC2)CC1`, the inhibition was -0.58%.

For the molecule `CC(=O)NS(=O)(=O)c1ccc(NC(=O)/C=C/c2ccccc2Cl)cc1`, the inhibition is -4.73%.

Take `CCC(C)(C(=O)NC1CCCCC1)N(C)C(=O)c1ccc2c(c1)OCO2` (stereo unspecified): the inhibition was -1.51%.

Take `COC(=O)c1[nH]c2ccccc2c1NS(=O)(=O)c1ccc(OC)cc1OC`: the inhibition is 0.04%.

For `O=C(Nc1ccc(-n2ccnc2P(=O)(O)c2ccccc2)cc1)c1ccccc1Br`, the inhibition is 22.8% (active).

Consider `CCC(=O)Nc1ccc2c(c1)nc(CCN1CCN(C)CC1)n2C`, for which the inhibition was -1.8%.

`COc1cc(C(=O)Nc2nccs2)cc(OC)c1OC`: the inhibition was -2.65%.

As for `CCOC(=O)c1cc(NC(=O)c2ccc(Cl)cc2)c(=O)oc1-c1ccccc1`, the inhibition was -2.61%.

Take `COc1ccc(CC(NC(C)=O)C(=O)N2CCN(C(=O)Nc3cccc(Cl)c3)CC2)cc1OC` (stereo unspecified): the inhibition is -1.84%.

Take `CCOC(=O)c1cnc(-c2ccccc2)nc1Oc1ccc(C)cc1`: the inhibition is 4.12%.

Turning to `Cc1ccc(/C=N/NC(=O)Cn2nc(C)c(Br)c2C)o1`, the inhibition is -0.29%.

Consider `CCOC(=O)CSc1nc2ccc(C)cc2[nH]1`, for which the inhibition is -1.86%.

As for `Brc1ccc(/C=N/N2CCN(C3c4ccccc4-c4ccccc43)CC2)s1`, the inhibition is -1.5%.

As for `CCOC(=O)c1sc2nc(SC)nc(-c3ccccc3)c2c1N`, the inhibition was 2.16%.

Turning to `Cc1ccc(/C=N\n2c(-c3ccccc3)n[nH]c2=S)s1`, the inhibition was 0.69%.

Regarding `O=C(c1ccc(Cl)c(Cl)c1)N1CCCC1`, the inhibition was -2.15%.

On to `CCCNC(=S)N1CCC(NC(=O)C23CC4CC(CC(C4)C2)C3)CC1`, for which the inhibition is 0%.

For the molecule `CCCCNC(=O)C1CCCNC1=O` (stereo unspecified), the inhibition is -0.32%.

For `O=C(/C=C/c1ccco1)Nc1ccc(Oc2ccccc2)cc1`, the inhibition is 0.45%.

For `CC(C)(C)C(=O)Cn1c(NCCO)nc2ccccc21`, the inhibition was 1.69%.

For the molecule `CC(C)CC[n+]1ccn(C2=C([O-])c3ccccc3C(=O)/C2=N\S(=O)(=O)c2ccccc2)c1`, the inhibition is 0.45%.

In the case of `O=c1c2ccccc2c(-c2ccc(F)cc2)nn1-c1ccc(C(F)(F)F)cc1`, the inhibition was -9.67%.

With `COC(=O)c1ccccc1NC(=O)CSc1nnnn1C`, the inhibition is -1.15%.

`COc1ccc(-c2oc3ncn(Cc4ccco4)c(=N)c3c2-c2ccc(OC)cc2)cc1`: the inhibition is 3.43%.

As for `COC(=O)c1c(NC(=O)c2cccs2)sc2c1CCCC2`, the inhibition is -3.96%.

Consider `CCn1c(SCC(=O)Nc2nc(C)cs2)nnc1C(C)NC(=O)c1ccccc1` (stereo unspecified), for which the inhibition is -0.18%.

As for `O=[N+]([O-])c1ccc(Oc2ccc(F)cc2Br)c2ccncc12`, the inhibition was 19.1% (active).

`O=c1c2c(nc3nc[nH]n13)CCC2`: the inhibition was -0.92%.

On to `O=[N+]([O-])c1cccc(-c2nnc3c4ccccc4c4ccccc4n23)c1`, for which the inhibition was 17.7%.

Take `COC(=O)c1ccc(OCC(=O)NC(C)(C)C)cc1`: the inhibition is -0.09%.

Turning to `O=c1c2ccccc2nc2n1C(CSCc1ccccc1)CS2` (stereo unspecified), the inhibition is 7.02%.

In the case of `Cc1ccc(S(=O)(=O)N(CC(=O)N/N=C/c2ccc(F)cc2)c2cccc3cccnc23)cc1`, the inhibition is 3.64%.

In the case of `Nc1nc(SCc2ccccc2Cl)n[nH]1`, the inhibition is 1.47%.
